USP1-UAF1 inh – blocks the human USP1/UAF1 deubiquitinase complex | recombinant USP1/UAF1, Ub-Rhodamine cleavage fluorescence | 390,000 compounds, 0.23% hits | AID 743255 | Potency, µM (doses to about 57.1 µM), for inactives: at the highest dose activity change, negative = inhibition, hits mostly inhibitors; also: potency is read from the fitted curve at half-maximal effect; nearly all actives have a fitted effect of over 60% in size
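1 nM enzyme complex + cpd, 15 min RT; start with Ub-Rho 150nM final; kinetic fluorescence ex 480/em 540, 6 reads q60 s. Buffer 50mM HEPES pH 7.8, 0.5mM EDTA, 0.1 mg/ml BSA, 1mM TCEP, 0.01% Tween-20.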
USP2a inh – USP2a (human) protease inhibition | USP2 core, Ub-CHOP2 coupled fluorogenic reporter, 485/531 | Potency, µM (titrated, usually from 38.3 µM), for the others: at the top dose activity change, negative = inhibition, most hits filed as inhibitors | 330,000 compounds, 0.01% hits;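 also: potency is read from the fitted curve at half-maximal effect; plate controls were DMSO wells for no effect and full inhibition by NEM control for full effect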
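USP2 core (10nM final) preincubated 30min RT with compound in 20mM Tris-HCl pH 8.0, 2mM CaCl2, 2mM beta-mercaptoethanol, 0.05% CHAPS; 25nM Ub-CHOP2 plus 25nM reporter substrate added, fluorescence (Ex485/Em531) read after 60min.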
WRN helicase inh – blocks human WRN helicase; WRN helicase unwinding, fluorescent forked duplex, kinetic; Potency, µM (highest dose often 114 µM), for the others: at the highest dose activity change, negative = inhibition, actives largely listed as inhibitors; 360,000 compounds, 0.46% hits; also: potency is read from the fitted curve at half-maximal effect; nearly all actives have a fitted effect of over 55% in size
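WRN at 20 nM final was preincubated with compound for 15 min at room temperature; reaction started with 100 nM forked duplex oligonucleotide carrying fluorophore and quencher plus 2 mM ATP (final). Unwinding followed kinetically by red fluorescence (ex 525/em 598 nm).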
PLK1 PBD block – blocks phosphopeptide binding to human PLK1 polo-box domain; P53350; Plk1 PBD binding of FITC phosphopeptide, fluorescence polarization; Potency, µM, without a hit: max response, negative = inhibition, hits mostly inhibitors; 360,000 compounds, 2.8% hits; AID 720504; also: potency is read from the fitted curve at half-maximal effect; series mostly up to about 57 µM; nearly all actives have a fitted effect of over 65% in size
PI5P4K alpha inh – PI5P4K alpha (human) kinase inhibition; P48426; 330,000 compounds, 1.2% hits; AID 652105; max response, %; PI5P4Kalpha enzyme, ADP-Glo luminescence, 60 min; stronger effect = lower value; active = max response of -50% or lower; inconclusive = between -30% and -50%; inactive = -30% or higher; also: value at the top dose of about 77 µM
Target sequence (P48426 whole entry, looked up): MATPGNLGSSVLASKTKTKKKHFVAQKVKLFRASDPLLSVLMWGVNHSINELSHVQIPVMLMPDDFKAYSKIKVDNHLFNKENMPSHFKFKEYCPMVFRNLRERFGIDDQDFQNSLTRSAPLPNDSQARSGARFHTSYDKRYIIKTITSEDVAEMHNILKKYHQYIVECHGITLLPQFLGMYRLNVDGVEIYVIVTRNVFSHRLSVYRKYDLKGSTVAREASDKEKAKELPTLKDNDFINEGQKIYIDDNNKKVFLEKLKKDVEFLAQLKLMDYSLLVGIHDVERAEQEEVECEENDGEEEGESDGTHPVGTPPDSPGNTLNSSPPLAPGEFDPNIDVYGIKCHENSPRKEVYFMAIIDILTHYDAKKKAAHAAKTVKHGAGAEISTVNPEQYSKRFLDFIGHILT
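Reactions run in 0.038 M HEPES pH 7.4, 0.28 mM EGTA, 0.1% CHAPS and 5% DMSO, with PI5P4Kalpha, substrate, compound and 5 microM ATP final, one hour at room temperature. Readout is ADP-Glo luminescence.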
* marks the source's active call; other numbers are inactive results; ? = inconclusive; · = no result shown; [ ] = remark or other dose. Only some compounds are listed: those with a hit (about 3.3% of all), similar ones and a draw of the others. Unless noted, calls follow the shape of the dose curve; as a rule, active = well fitted curve in the direction sought with a large enough effect; inconclusive = small, poorly fitted or top-dose-only effect, or another doubt; inactive = no such curve, though single readings can be large; an effect the other way counts as inactive or inconclusive. Unless noted, % is scaled to controls: 0 for no effect and ±100 for the full control effect.

SMILES	USP1-UAF1 inh	USP2a inh	WRN helicase inh	PLK1 PBD block	PI5P4K alpha inh
COc1ccc(OCC(=O)N2CCN(Cc3nc4cc([N+](=O)[O-])ccc4n3C)CC2)cc1	-9.6%	0.1%	-1.2%	29.9µM*	-14.5
COc1ccc(CN2C(=O)NC(=O)/C(=C\c3cccc(OC)c3OC)C2=O)cc1	2.7%	8.7%	?	29.9µM*	-28.2
C=CCn1c(CSc2ccccc2[N+](=O)[O-])n[nH]c1=S	-10.6%	0.6%	39.8µM*	11.9µM*	-74.4*
CC(C)(C)OC(=O)N(CCc1ccccc1)Cc1ccc(OCc2cccc(NC(=O)c3ccccc3)c2)cc1	-8.6%	·	-8.3%	?	2.8
C/C(=N\NC(=O)c1ccccc1O)c1c(O)n(C2CCCCC2)c(=O)[nH]c1=O	?	3.5%	-6.3%	-5.1%	-9.7
CN(C)CCSC1c2ccccc2CSc2ccccc21 (configuration not stated)	-16.0%	·	0.4%	?	-10.9
CCCCOc1ccc(C(C)=O)cc1Cc1c(O)[nH]c(=S)[nH]c1=O	-12.9%	0.8%	4.7%	?	-14.4
CC(Oc1ccc(Cl)cc1Cl)C(=O)Nc1ccc(S(=O)(=O)Nc2cnc3ccccc3n2)cc1 (configuration not stated)	-22.0%	-11.9%	-11.2%	13.4µM*	-22.9
O=C(O)CC1OCC=C2CN3CCC45C6=CC(=O)C(=O)C([N+](=O)[O-])=C6NC4C1C2CC35 (configuration not stated)	5.01µM*	2.0%	-30.3%	?	1.2
O=S(=O)(Nc1c(O)ccc2ccccc12)c1ccc(F)cc1	-6.3%	·	50.1µM*	10.6µM*	-25.6
Cc1ccsc1/C=N/NC(=O)c1cccc(S(=O)(=O)Nc2ccccc2Cl)c1	-9.8%	1.9%	?	-26.5%	-17.4
Nc1ccc(C2(c3ccc(N)cc3)c3ccccc3-c3ccccc32)cc1	-22.1%	3.2%	0.3%	-7.4%	16.6
Cc1ccc(CNC(=O)CCCn2c(=O)c3sccc3n(CC(=O)Nc3c(C)cccc3C)c2=O)cc1	-5.7%	·	·	·	·
CC(C)(C)n1cccc1/C=C1\C(=O)NC(=O)N(c2ccccc2)C1=O	-14.3%	-0.3%	-28.5%	23.8µM*	0.7
Cc1nn(CCC#N)c2c1P(=S)(N1CCCC1)OC(c1ccc(F)cc1)=N2 (configuration not stated)	-9.7%	-0.1%	-3.6%	13.4µM*	·
Nc1ccc2c3c(cccc13)-c1ccccc1-2	5.62µM*	·	-5.6%	9.47µM*	20.5
Cc1cc(N2CCNCC2)nc2ccccc12	-18.3%	0.4%	14.8%	26.7µM*	1.0
O=C1C(=O)c2ccccc2-c2ccccc21	1µM*	3.5%	-29.7%	-20.0%	-4.9
Cn1c(O)c(C=Nc2ccccc2-c2ccccc2)c(=O)n(C)c1=O	-13.4%	1.7%	1.8%	-4.9%	2.8
O=C1C(=O)c2cccc3cccc1c23	-13.8%	1.5%	5.7%	-3.4%	-2.5
O=C(CSC1c2ccccc2-c2ccccc21)N/N=C/c1ccccc1C(=O)O	-13.5%	0.3%	5.1%	?	-3.2
Cc1ccc(/C=C2\C(=O)NC(=O)N(Cc3ccccc3Cl)C2=O)o1	-4.0%	0.7%	?	0.844µM*	?
CCOc1ccc(NC(=O)Cn2cc(C(=O)c3ccccc3)c3ccccc32)cc1	9.1%	·	·	·	·
CCOP(=O)(/C=C(\Cl)c1ccccc1)C(O)c1ccc(F)cc1 (configuration not stated)	-16.4%	3.1%	12.5%	21.2µM*	-5.9
CC(=O)N1CCN(Cc2ccc(Cl)nc2)CC1	-9.8%	8.1%	1.5%	0.1%	1.8
SMILES	USP1-UAF1 inh	USP2a inh	WRN helicase inh	PLK1 PBD block	PI5P4K alpha inh
NC1CC2CCCCC2CC1(O)c1ccccc1 (configuration not stated)	-10.6%	·	-1.9%	28.6%	8.2
Oc1c(Cl)cc(Cl)cc1CN1CCN(Cc2ccccc2)CC1	-0.7%	-7.8%	-26.1%	-5.6%	·
CN1C(=O)C(=Cc2ccccc2OCc2ccc(Cl)cc2)C(=O)N(C)C1=O	-9.9%	3.4%	-24.4%[57.1 µM]	10.6µM*	-12.4
CC(C)(C)n1nnnc1C(c1ccccc1)N1CCC2(CC1)C(=O)NCN2c1ccccc1 (configuration not stated)	·	·	5.3%	0.6%	0.8
Oc1ccc(Cl)cc1Sc1cc(Cl)ccc1O	-14.5%	·	?	?	25.7
C=CCN1C(=O)NC(=O)/C(=C/C=C/c2ccccc2)C1=O	0.6%	-0.2%	?	?	?
CCOC(=O)C1(c2ccccc2)CCN(CCC(=O)Nc2cccc(Br)c2)CC1	-17.0%	-0.7%	-11.1%	-3.7%	17.9
COc1ccc(Cc2c(O)[nH]c(=S)[nH]c2=O)cc1	-7.6%	-0.4%	-35.9%	26.7µM*	-56.1*
COc1ccccc1-n1c(-c2ccccc2)nc2ccccc2c1=O	-8.6%	3.1%	-9.4%	-3.1%	2.7
CCCCCCCCn1sccc1=O	-16.1%	-0.1%	-4.0%	4.74µM*	-77.5*
O=C(Nc1ccc(Cl)c(Cl)c1)c1ccco1	-19.6%	3.1%	-24.6%	-4.0%	7.5
C=CCN1C(=O)NC(=O)/C(=C/c2ccc(OC)c(COc3ccc(NC(C)=O)cc3)c2)C1=O	-22.2%	0.2%	44.7µM*	10.6µM*	-66.1*
Cc1ccc(Cl)cc1NC(=O)N(Cc1ccc2c(c1)OCO2)C1CCN(Cc2ccccc2)CC1	-4.5%	·	·	·	·
Cc1cccc(N2C(=O)NC(=O)/C(=C/c3ccc([N+](=O)[O-])o3)C2=O)c1	?	-17.0%	28.2µM*	10.6µM*	-77.8*
COC(=O)C1=C(c2cccc(C#N)c2)C[C@@H]2CC[C@H]1N2C(=O)NCCCOC(C)C	-5.4%	0.1%	3.9%	-9.6%	-2.7
O=C(O)c1ccc(Cl)nc1	-1.8%	2.2%	-1.8%	18.9µM*	-3.7
Cc1cc(OCC(=O)N2CCN(CCc3ccncc3)CC2)cc(C)c1Cl	-27.3%	·	·	·	·
CN(C)CCNC(=O)c1cccn(Cc2cccc(C(F)(F)F)c2)c1=O	3.7%	-0.4%	2.7%[57.1 µM]	18.9µM*	-18.8
O=C1NC(=O)N(Cc2ccc(F)cc2)C(=O)/C1=C/c1cccs1	-5.6%	-4.1%	39.8µM*	0.752µM*	-55.8*
O=C1NC(=S)NC(=O)C1=Cc1ccc(OCC(=O)N2CCCC2)cc1	-9.3%	1.2%	-7.4%	15µM*	-53.8*
CC(C)n1c(/C=C/[C@H](O)C[C@H](O)CC(=O)O)c(-c2ccc(F)cc2)c2ccccc21	-21.2%	?	6.0%	-7.1%	5.9

Bioassay records as filed in PubChem.
